The text below walks through data of PubChem BioAssay (Tox21).

Each structure is given as a SMILES string. Unmarked numbers belong to inactive results. Results filed as inconclusive are left out. Activity calls are given as the source filed them. Unless noted, calls come from the whole dose curve; as a rule, active = well fitted curve in the direction sought with a large enough effect in the repeat runs; inconclusive = weak or mixed curves; inactive = no such curve, though single readings can be large; an effect the other way counts as inactive or inconclusive.

The nature of test [1]: qHTS assay for small molecule agonists of the p53 signaling pathway (AID 651631; calls by dose curve; note: nearly all actives have a fitted effect of over 15% in size). In short, it runs like this:
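Beta-lactamase reporter activity under p53 response elements was quantified in HCT-116 cells by FRET fluorescence, following 16 h incubation with test compounds at 37 °C and 2 h substrate development at room temperature.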
A general note: qHTS replaces the single test concentration by a dilution series.

Test [2] in a line: qHTS assay for small molecules that induce genotoxicity in human embryonic kidney cells expressing luciferase-tagged ATAD5 (AID 651632). Note: nearly all actives have a fitted effect of over 15% in size. The gist of the method: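 Cells were seeded at 2,000 per well, dosed with compound, and incubated 16 hr at 37C in 5% CO2. Luciferase activity was then quantified after a 30 min room-temperature incubation with Amplite.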
The nature of test [3]: qHTS assay for small molecule agonists of the p53 signaling pathway - cell viability (AID 651633; calls by dose curve;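 note: p53RE-bla HCT reporter cells with a stable beta-lactamase p53 reporter; series mostly up to about 83 µM; nearly all actives have a fitted effect of over 30% in size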). The gist of the method: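 Viability counter-read: CellTiter-Glo luminescence (30 min, room temperature) in the same p53RE-bla plates. These plates had been exposed to compounds for 16 h at 37 C.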
Test [4] in a line: qHTS assay for small molecules that induce genotoxicity in human embryonic kidney cells expressing luciferase-tagged ATAD5 - cell viability (AID 651634; calls by dose curve; note: nearly all actives have a fitted effect of over 25% in size). In short, it runs like this:
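Cells (HEK293T, luciferase-tagged ATAD5) are seeded at 2,000 per well, dosed with compound or DMSO vehicle, and incubated 15.5 hr at 37C and 5% CO2. CellTiter-Fluor is added for 30 min before fluorescence is measured.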

Test [5] is described as follows: qHTS assay to test for compound auto fluorescence at 590 nm (red) in HepG2 cells (AID 720674). The gist of the method:
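Red autofluorescence (Ex/Em 540/590 nm, Rose Bengal sodium equivalents) was measured in HepG2 cells, 2,000 per well in MEM plus 10% FBS, plated overnight at 37 C. Readings were taken 1 hr after adding 23 nL compound or DMSO, at 37 C and 5% CO2.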

The nature of test [6]: qHTS assay to test for compound auto fluorescence at 535 nm (green) in HepG2 cells (AID 720675).
The nature of test [7]: qHTS assay to test for compound auto fluorescence at 460 nm (blue) in HEK293 cells (AID 720678). In short, it runs like this: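 Intrinsic compound fluorescence is recorded in live HEK293 cultures after overnight incubation at 37C, 5% CO2, using excitation 405 nm and emission 460 nm. Values are referenced to triamterene.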
Test [8] is described as follows: qHTS assay to test for compound auto fluorescence at 590 nm (red) in HEK293 cells (AID 720679). The gist of the method:
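Red autofluorescence, HEK293 cells: 2,000 cells/well; attach 4-5 hr 37C; add 23 nL cpd or DMSO; incubate o/n 37C 5% CO2; read Ex540/Em590; Rose Bengal sodium reference.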

Test [9] is described as follows: qHTS assay for small molecule disruptors of the mitochondrial membrane potential - cell viability (AID 720634; calls by dose curve;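 note: human HepG2 liver cancer cells; series mostly up to about 83 µM; nearly all actives have a fitted effect of over 20% in size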). The gist of the method: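 Cytotoxicity was measured by ATP quantitation in HepG2 wells that had first been treated with compound for 1 hr and stained with m-MPI dye; CellTiter-Glo incubation was 30 min at room temperature.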
The nature of test [10]: qHTS assay for small molecule disruptors of the mitochondrial membrane potential (AID 720635). Note: potency is the fitted concentration of half-maximal effect. In short, it runs like this: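 Mitochondrial membrane potential tracked with Mito-MPS dye, red aggregates (ex 540/em 590 nm) against green monomers (ex 490/em 535 nm). Compound treatment 1 hr at 37C, dye 30 min in HepG2.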
% is set by controls: 0 for no effect and ±100 for the full control effect.

Regarding `Cc1cccc(C)c1OCC(C)N` (configuration not stated), the molecule was classed as inactive in [1], in test [3], in test [5], in test [6], in [7] and in test [8]. In addition, the Potency entry in [2] and in [4] was “inactive” each time.

On to `O=C(c1ccc(O)cc1)c1ccc(O)c(O)c1O`, for which the result in test [1], in test [3], in test [9], in test [5], in test [6] and in [7] was inactive. For the same molecule, the call in test [8] was inactive. Also, the Potency result in test [2] is “inactive”. Moreover, the Potency in test [10] was 27.4 µM (active).

Take `CC(=O)NCCCCCC(=O)O`: the molecule was classed as inactive in [1], in [9], in [5], in test [6], in test [7] and in test [8]. Besides, the Potency result in test [2], in test [4] and in test [10] was “inactive” in each case.

As to `CCOC(=O)c1ccc(OC(=O)CCCCCN=C(N)N)cc1`, the outcome in test [1] and in test [9] was inactive. The Potency entry in [2], in [4] and in [10] was “inactive” in each case. In addition, in test [6], the fluorescence, % of fluorescein control is 0.0329% [at 18.6 µM]. Moreover, the fluorescence, % of triamterene in test [7] is -0.0421% [at 18.6 µM]. Moreover, the fluorescence, % of fluorescent control in test [8] is 0.895% [at 18.6 µM].

With `C=C1CC/C=C(\C)CC[C@@H]2[C@@H]1CC2(C)C`, the result in [1], in test [3], in [9], in test [6], in [7] and in test [8] was inactive. For the same molecule, the Potency result in [2] and in [4] was “inactive” in each case.

On to `CC1(C)S[C@@H]2[C@H](N=CN3CCCCCC3)C(=O)N2[C@H]1C(=O)O`, for which the molecule was classed as inactive in test [1], in [9], in [5], in test [6], in test [7] and in test [8]. Further, the Potency entry in test [2] and in [4] was “inactive” throughout.

Regarding `C[C@@H]1O[C@@H](O[C@@H]2[C@@H](O)[C@H](OCCc3ccc(O)c(O)c3)O[C@H](CO[C@@H]3O[C@H](CO)[C@@H](O)[C@H](O)[C@H]3O)[C@H]2OC(=O)/C=C/c2ccc(O)c(O)c2)[C@H](O)[C@H](O)[C@H]1O`, the call in test [1], in test [3], in [9], in test [5], in test [6] and in test [7] was inactive. Further, in test [8], the molecule was classed as inactive. In addition, the Potency result in [4] and in test [10] was “inactive” in each case.

As for `CCN1CCc2nc(N)oc2CC1`, the molecule was classed as inactive in test [1], in test [3], in test [9], in test [5], in test [6] and in test [7]. The result in [8] was inactive. Besides, the Potency result in [4] and in test [10] was “inactive” throughout.

Take `CC(=O)NCc1c(I)c(NC(C)=O)c(I)c(C(=O)O)c1I`: the result in test [1], in [3], in test [9], in test [5], in test [6] and in test [7] was inactive. Besides, the outcome in test [8] was inactive. Also, the Potency entry in test [4] and in [10] was “inactive” throughout.

As for `COCCOCCOCCOCCOCCO`, the call in test [1], in [3], in test [9], in test [5], in test [6] and in [7] was inactive. In test [8], the molecule was called inactive. For the same molecule, the Potency result in [4] was “inactive”.

`O=P(O)(O)OP(=O)(O)O`: the molecule was classed as inactive in test [1], in [3], in [9], in test [5], in [6] and in test [7]. Besides, the molecule was classed as inactive in test [8]. Besides, the Potency result in test [4] and in test [10] was “inactive” each time.

Consider `Cc1cccc(C)c1NC(=O)c1ccccc1C(=O)O`, for which the molecule was called inactive in test [1], in test [3], in [9], in [5], in [6] and in test [7]. For the same molecule, in [8], the outcome was inactive. In addition, the Potency entry in test [4] and in [10] was “inactive” each time.

As to `COCCOC(=O)C1=C(C)NC(C)=C(C(=O)OC(C)C)C1c1cccc([N+](=O)[O-])c1` (configuration not stated), the call in test [1], in test [9], in test [6], in test [7] and in test [8] was inactive. The Potency entry in [2] and in test [4] was “inactive” each time.

On to `C=CC(OCC)OCC`, for which the molecule was called inactive in test [1], in test [3], in [9], in [5], in test [6] and in [7]. In addition, in test [8], the molecule was classed as inactive. Further, in test [4], the Potency result is “inactive”.

In the case of `CN=C(NC#N)Nc1ccc(C2=NNC(=O)CC2C)cc1` (configuration not stated), the molecule was classed as inactive in test [1], in [3], in test [9], in [5], in [6] and in [7]. In addition, the molecule was called inactive in test [8]. The Potency result in test [4] and in test [10] was “inactive” each time.

Regarding `O=C(O)C(=O)Cc1ccccc1`, the outcome in [1], in [9], in test [5], in test [6], in test [7] and in test [8] was inactive. For the same molecule, the Potency entry in test [2] and in test [4] was “inactive” in each case.

For `C=C(C)C(=O)OCCNC(C)(C)C`, the molecule was called inactive in test [1], in [3], in [9], in test [6], in test [7] and in test [8]. The Potency result in test [4] and in [10] was “inactive” each time.

`N[C@@H](CCC(=O)Nc1ccc([N+](=O)[O-])cc1)C(=O)O`: the molecule was classed as inactive in test [1], in test [3], in test [9], in test [5], in test [6] and in test [7]. In addition, in [8], the result was inactive. Moreover, the Potency result in test [4] was “inactive”.

For `O=S(O)(O)=S`, the activation in [1] was -6.63% [at 8.3 µM]. The activity change, negative = cytotoxicity in [3] is 18.5% [at 8.08 µM]; in test [9] it was 11.6% [at 8.08 µM]. The activity, negative = cytotoxicity in [4] was -2.41% [at 8.08 µM]. Besides, the fluorescence, relative to Rose Bengal in test [5] is -0.423% [at 3.72 µM]. Also, the fluorescence, % of fluorescein control in test [6] is 0.0128% [at 3.72 µM]. Also, the fluorescence, % of triamterene in test [7] is -0.0172% [at 3.72 µM]. Besides, the fluorescence, % of fluorescent control in [8] was 0.178% [at 3.72 µM].

As to `CCCCCCCCC1CCC(=O)O1` (configuration not stated), the molecule was called inactive in test [1], in test [3], in test [9], in [6], in [7] and in test [8]. Also, in test [4], the Potency entry was “inactive”.

On to `Cc1cc2cc3c(C)cc(=O)oc3c(C)c2o1`, for which the molecule was called inactive in test [1], in [3] and in test [9]. For the same molecule, in test [4], the Potency result is “inactive”. In addition, in test [5], the fluorescence, relative to Rose Bengal was 0.738% [at 18.6 µM]. In addition, the fluorescence, % of fluorescein control in [6] is -0.0056% [at 18.6 µM]. Moreover, the fluorescence, % of triamterene in test [7] was 1.9% [at 18.6 µM]. In test [8], the fluorescence, % of fluorescent control was 0.0391% [at 18.6 µM].

For `C=C(C)C(=O)OCCN(CC)CC`, the molecule was classed as inactive in test [1], in test [3], in [9], in test [6], in [7] and in test [8]. The Potency result in test [4] and in test [10] was “inactive” each time.
